{
  "source": "PubChem BioAssay AID1347414",
  "about": "(National Center for Advancing Translational Sciences (NCATS), 2020)",
  "note": "Results filed as inconclusive are left out. Calls of active or inactive are those of the source. The call rests on the fitted dose curve; in most records, active means well fitted inhibition curve with a large enough effect; inconclusive means small, poorly fitted or top-dose-only effect; inactive means no such curve, though single readings can be large or run the other way. Potency means the concentration at half of the fitted maximal effect.",
  "data": [
    {"assay": "qHTS to identify inhibitors of the type 1 interferon - major histocompatibility complex class I in skeletal muscle: Secondary screen by immunofluorescence; further: nearly all actives have a fitted effect of over 70% in size", "conditions": "C25cl48 myoblasts, IFN-b induced HLA-ABC immunofluorescence, 24 h; series mostly up to 49.8 µM", "how_it_was_run": "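HLA-ABC immunofluorescence, with nuclear and cell-body stains, was quantified by laser scanning cytometry. Read-out followed 24 h of IFN-beta (4.0 ng/ml) stimulation of C25cl48 human myoblasts with compounds titrated 1:3 over 11 points from 50 uM, with ruxolitinib as inhibitor control.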", "values": [
      {"smiles": "CC(C)c1nn(-c2c(Cl)cccc2Cl)c2nc(Cc3ccc(OCCO)cc3)[nH]c(=O)c12", "Potency": "22.9 nM (active)"},
      {"smiles": "N#CC[C@H](C1CCCC1)n1cc(-c2ncnc3[nH]ccc23)cn1", "Potency": "458 nM (active)"},
      {"smiles": "Cc1ccc(C(N)=O)cc1Nc1nccc(-c2cn(C(C)C)c3cnccc23)n1", "Potency": "3330 nM (active)"},
      {"smiles": "Cc1ccc(C(=O)Nc2ccc(CN3CCN(C)CC3)c(C(F)(F)F)c2)cc1C#Cc1cnc2[nH]ncc2c1", "Potency": "726 nM (active)"},
      {"smiles": "COc1cc(Nc2ncc(F)c(Nc3ccc4c(n3)NC(=O)C(C)(C)O4)n2)cc(OC)c1OC", "Potency": "inactive"},
      {"smiles": "OC1CCC(Oc2cccc3cnc(Nc4ccc5nc[nH]c5c4)nc23)CC1", "note": "(stereo unspecified)", "Potency": "1020 nM (active)"},
      {"smiles": "CC(C)(C)c1nc2c3cc[nH]c(=O)c3c3cc(F)ccc3c2[nH]1", "Potency": "514 nM (active)"},
      {"smiles": "CN(Cc1ccc(/C=C/C(=O)NO)cc1)CC12CC3CC(CC(C3)C1)C2", "Potency": "72.6 nM (active)"},
      {"smiles": "N#CCNC(=O)c1ccc(-c2ccnc(Nc3ccc(N4CCOCC4)cc3)n2)cc1", "Potency": "1620 nM (active)"},
      {"smiles": "CC[C@@]1(O)C(=O)OCc2c1cc1n(c2=O)Cc2c-1nc1cc(F)c(C)c3c1c2[C@@H](N)CC3", "Potency": "1290 nM (active)"},
      {"smiles": "OCCCNc1cc(-c2ccnc(Nc3cccc(Cl)c3)n2)ccn1", "Potency": "81.4 nM (active)"},
      {"smiles": "Cn1cc(CNCC2CCN(c3ncc(C(=O)NO)cn3)CC2)c2ccccc21", "Potency": "9.1 nM (active)"},
      {"smiles": "c1cc(Nc2cc(C3CC3)[nH]n2)nc(Nc2ccc3nc[nH]c3c2)n1", "Potency": "647 nM (active)"},
      {"smiles": "COc1ncc(Nc2ncc(C(C)N3CCN(S(C)(=O)=O)CC3)cc2-c2nc(C)nc(N)n2)cc1F", "note": "(stereo unspecified)", "Potency": "inactive"},
      {"smiles": "Fc1cccc(-n2cnc3c(NCc4nc5c(F)c(F)ccc5[nH]4)nc(N4CCOCC4)nc32)c1", "Potency": "289 nM (active)"},
      {"smiles": "Cc1cnc(Nc2ccc(N3CCN(C)CC3)cc2)nc1Nc1cccc(S(=O)(=O)NC(C)(C)C)c1", "Potency": "3640 nM (active)"},
      {"smiles": "O=[N+]([O-])c1ccc2c(c1)S(=O)(=O)C=C2", "Potency": "1820 nM (active)"},
      {"smiles": "Cc1[nH]c2ccccc2c1CCNCc1ccc(/C=C/C(=O)NO)cc1", "Potency": "22.9 nM (active)"},
      {"smiles": "CC(/C=C/C(=O)NO)=C\\[C@@H](C)C(=O)c1ccc(N(C)C)cc1", "Potency": "204 nM (active)"},
      {"smiles": "CC[C@@]1(O)C(=O)OCc2c1cc1n(c2=O)Cc2c-1nc1ccccc1c2/C=N/OC(C)(C)C", "Potency": "3240 nM (active)"},
      {"smiles": "COc1ccc(-c2nc(N3CCOCC3)c3sc(CN(C)c4ncc(C(=O)NO)cn4)cc3n2)cn1", "Potency": "5.8 nM (active)"},
      {"smiles": "CC[C@@]1(O)C(=O)OCc2c1cc1n(c2=O)Cc2cc3cc(O)ccc3nc2-1", "Potency": "1620 nM (active)"},
      {"smiles": "COc1cccc2c1C(=O)c1c(O)c3c(c(O)c1C2=O)C[C@@](O)(C(=O)CO)C[C@@H]3O[C@H]1C[C@H](N)[C@H](OC2CCCCO2)[C@H](C)O1", "note": "(stereo partly specified)", "Potency": "5140 nM (active)"},
      {"smiles": "O=C(NC1CCNCC1)c1[nH]ncc1NC(=O)c1c(Cl)cccc1Cl", "Potency": "258 nM (active)"},
      {"smiles": "O=C(/C=C\\n1cnc(-c2cc(C(F)(F)F)cc(C(F)(F)F)c2)n1)NNc1cnccn1", "Potency": "324 nM (active)"},
      {"smiles": "CC(C)CC(=O)Nc1n[nH]c2c1CN(C(=O)C1CCN(C)CC1)C2(C)C", "Potency": "230 nM (active)"},
      {"smiles": "Fc1ccc(CNc2ncnc3ccc(F)cc23)cc1", "Potency": "inactive"},
      {"smiles": "C=C1C(=O)O[C@H]2C[C@H](C)C(/C=C/C(C)=O)=CC[C@H]12", "Potency": "5760 nM (active)"},
      {"smiles": "NC(=O)c1cnc2[nH]ccc2c1NC1C2CC3C[C@H]1CC(O)(C3)C2", "note": "(stereo partly specified)", "Potency": "458 nM (active)"},
      {"smiles": "CCS(=O)(=O)N1CCN(c2ccc(Nc3ncc(C(N)=O)c(NC4CC4)n3)cc2)CC1", "Potency": "1290 nM (active)"},
      {"smiles": "O=C1Nc2ccccc2C1(c1ccc(O)cc1)c1ccc(O)cc1", "Potency": "inactive"},
      {"smiles": "Cc1cc2c(cc1CC(=O)c1sccc1S(=O)(=O)Nc1onc(C)c1Cl)OCO2", "Potency": "inactive"},
      {"smiles": "CC(C)(C)c1cnc(CSc2cnc(NC(=O)C3CCNCC3)s2)o1", "Potency": "289 nM (active)"},
      {"smiles": "CCc1c2c(nc3ccc(O)cc13)-c1cc3c(c(=O)n1C2)COC(=O)[C@]3(O)CC", "Potency": "2570 nM (active)"},
      {"smiles": "O=C(Nc1cn[nH]c1-c1nc2ccc(CN3CCOCC3)cc2[nH]1)NC1CC1", "Potency": "2890 nM (active)"},
      {"smiles": "CN(C)C/C=C/C(=O)Nc1ccc(C(=O)N2CCC[C@@H](Nc3ncc(Cl)c(-c4c[nH]c5ccccc45)n3)C2)cc1", "Potency": "230 nM (active)"}
    ]}
  ]
}
